Hits are enriched below; roughly 3% of the tested compounds scored in any of these assays.
CRE Fsk mod: alters forskolin-stimulated CRE reporter signaling in CHO cells. CHO CRE-bla reporter (cAMP response element driving beta-lactamase), forskolin EC10, beta-lactamase ratio. Potency, µM (doses to about 38.2 µM), for inactives: at the highest dose activity change, negative = inhibition, hits mostly activators. 71,000 compounds, 2.5% hits. AID 662; active = well fitted activation curve with a large enough effect in the signal ratio, with a control signal flat, not every such curve was filed as active; inconclusive = small, poorly fitted or top-dose-only effect, or effect the other way, or a change in a side signal; the % refers to the signal ratio; also: % of control where 0% means no effect
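Beta-lactamase reporter under a cAMP responsive element in CHO cells; compounds tested in titration series against EC10 NKH 477, 3 h at 37 °C. Read-out: CCF4 FRET ratio 460nm/530nm (excitation 405nm) giving %Activity, fitted to AC50.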
p53ts 32C tox: cytotoxicity in p53ts cells at permissive temperature. Potency, µM (series often up to 46.1 µM), for inactives: at the top dose activity change, negative = cytotoxicity, usual class: cytotoxic. 130,000 compounds, 0.93% hits. H1299-p53A138V at 32C, ATP luminescence viability, 24 h;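 also: 0% = DMSO and -100% = full killing by reference compound; nearly all actives have a fitted effect of over 55% in size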
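Cells: H1299 p53ts (A138V), 600/well, pre-incubated 16–30 h at 37C. Cpd up to 46 uM, 24 h, 32C. Readout: ATPlite luminescence, 20 min RT. Normalization: DMSO vs tamoxifen 100 uM. AC50 by Hill equation.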
IkB signaling: inhibitors of IkB signaling in ABC-DLBCL cells; ABC-DLBCL IkBa-CBG/CBR dual luciferase ratio, 4 h; response scale: scaled: untreated 0%, proteasome inhibitor 100%; Potency, µM (doses to about 57.1 µM), without a hit: at the highest dose IkBa stabilization activation; 110,000 compounds, 0.04% hits; AID 445; active = well fitted curve in the direction sought with a large enough effect in the signal ratio, not every such curve was filed as active; inconclusive = small, poorly fitted or top-dose-only effect, or a change in a side signal; the % refers to the signal ratio;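 also: the direction sought is a rising ratio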
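Curves were fitted separately to fusion (green), unfused (red) and ratio luminescence, then classed by r2, magnitude and activity. Cells: OCI-Ly3, 4 h compound plus doxycycline at 37C; 10 uM MG-132 defined full response.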
p53ts 39C kill: cytotoxicity in p53ts cells at nonpermissive temperature; AID 902; Potency, µM (top dose mostly 46.1 µM), without a hit: at the highest dose activity change, negative = cell killing, actives largely listed as cytotoxic; 130,000 compounds, 1.5% hits; H1299-p53A138V viability at 39C, ATP luminescence, 24 h; also: % is scaled to controls: 0 for no effect and ±100 for the full control effect; nearly all actives have a fitted effect of over 55% in size
Imprint erasure: genomic imprint erasure induction | mouse ES Peg3-LacZ reporter, beta-gal luminescence, 40 h | Potency, µM (titrated, usually from 60.7 µM), for the others: at the highest dose activity change, positive = activation, actives largely listed as activators | 110,000 compounds, 0.02% hits | AID 1948
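Gelatin-coated wells received 300 freshly trypsinized female ES cells with a Peg3LacZ-Neo reporter on the maternal allele, then incubated 40 hours at 37C. BetaGlo was added for 5 minutes at room temperature before a single luminescence read.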
Starred values were filed as active, the others as inactive; ? = inconclusive; nt = no result shown; [ ] = remark or other dose. Unless noted, calls follow the shape of the dose curve; as a rule, active = well fitted curve in the direction sought with a large enough effect; inconclusive = small, poorly fitted or top-dose-only effect, or another doubt; inactive = no such curve, though single readings can be large; an effect the other way counts as inactive or inconclusive. Potency is read from the fitted curve at half-maximal effect.

SMILES	CRE Fsk mod	p53ts 32C tox	IkB signaling	p53ts 39C kill	Imprint erasure
CCSc1nc2ccccc2n1C(=O)Oc1ccccc1	nt	9%	nt	-6%	nt
CCn1c(=O)c2cc(C(=O)NCCCN3CCN(c4ccc(F)cc4)CC3)sc2c2ccccc21	nt	-4%	?	-23%	-16%[10.9 µM]
CC(=O)Nc1ccc(NC(=O)c2cc(-c3ccc4c(c3)OCCO4)on2)cc1	nt	?	0%	1.6µM*	-12%[10.9 µM]
NCCCCNS(=O)(=O)c1ccc2c(Cl)cccc2c1	-17%	0%	?	-24%	-25%
CN(C)c1ccc(C(=O)Nc2nc3c(s2)CCCC3)cc1	-7%	?	?	?	-90%
CCCC[C@@H]1C[C@H]1C(NC(=O)c1cccnc1)c1ccc(Cl)cc1 (some centres undefined)	-8%	?	nt	13µM*	-22%
CCOc1ccc(-c2cccc(NS(=O)(=O)c3c(C)cc(C)cc3C)c2)nn1	nt	26%	?	-7%	6%[10.9 µM]
COc1cccc(NC(=O)Cn2c(=O)n(-c3ccc(C)cc3)c(=O)c3ccccc32)c1	nt	7%	?	13%	-8%[10.9 µM]
COc1ccc(NC(=O)c2ccco2)cc1NC(=O)COc1ccc(Cl)c(C)c1	nt	?	-1%	10µM*	-6%[10.9 µM]
CC(C)CCn1c(/C=C/c2ccccc2)nc2ccccc21	nt	?	?	?	-6%[10.9 µM]
CC(=O)NCCn1c(C)cc2ccccc21	?	2%	0%	?	4%
Cc1ccc(-c2onc(C)c2C)cc1S(=O)(=O)Nc1ccc(Cl)cn1	nt	-2%	3%	-17%	-8%[10.9 µM]
CCOC(=O)c1ccc(NC(=O)C2Cc3ccccc3CN2S(=O)(=O)c2ccc(Cl)cc2)cc1 (centres undefined)	nt	2%	284%	-2%	-11%[10.9 µM]
CCCCN(C)CCNC(=O)c1cc(-c2ccc(Cl)s2)nc2ccccc12	nt	7%	?	13µM*	-9%[10.9 µM]
N#Cc1c(-c2cccs2)cc(-c2ccccn2)nc1N	-3%	25%	0%	5%	-10%
Cn1c(=O)[nH]c(=O)c2c1nc(CN1CCN(c3ccc(F)cc3)CC1)n2CCc1ccccc1	-3%	4%	-1%	-13%	-12%
Clc1cccc(N2CCN(c3nc4ccccc4n4cnnc34)CC2)c1	nt	5%	1%	?	?
c1ccc(-c2cccc(N3CCC4(CCNCC4)CC3)c2)cc1	?	-7%	-4%[11.4 µM]	16µM*	nt
CCCN(CCC)CCNC(=O)c1cc2c(-c3ccc(Cl)cc3)nn(C)c2s1	nt	-24%	?	13µM*	-14%[10.9 µM]
Cc1cccc(NC(=O)c2sc3nc4c(cc3c2N)CCCCCC4)c1C	nt	-6%	2.5µM*	-16%	-19%[10.9 µM]
CCCC(=O)NCCc1cc2c(C)ccc(C)c2[nH]c1=O	13µM*	-2%	1%	17%	-12%
CCCCN(CC)CCNC(=O)c1c(C)oc2ncnc(N3CCOCC3)c12	nt	17%	0%	-19%	15%[10.9 µM]
Oc1c(C(Nc2ccccn2)c2ccccn2)ccc2cccnc12 (centres undefined)	?	-5%	?	4µM*	-23%
CCOC(=O)c1ccc(N2C(=O)c3n[nH]c(-c4cccs4)c3C2c2ccc(C)cc2)cc1 (centres undefined)	nt	0%	?	15%	21%[10.9 µM]
CCOC(=O)CNc1ncnc2nc[nH]c12	4%	7.9µM*	?	?	-78%
SMILES	CRE Fsk mod	p53ts 32C tox	IkB signaling	p53ts 39C kill	Imprint erasure
Cc1cc(N2CCN(C)CC2)nc2ccc(NC(=O)Nc3ccc(Cl)cc3)cc12	nt	-14%	-4%	-11%	-6%[10.9 µM]
CC1CCN(CCNC(=O)c2ccc(Cn3c(SCc4ccccc4)nc4cccnc43)cc2)CC1	nt	?	?	10µM*	-18%[10.9 µM]
CCCCOc1ccc(C2=NC(c3ccncc3)=Nc3ccc(OCC)cc3N2)cc1	nt	4%	?	-7%	-13%[10.9 µM]
COc1cccc(-c2nnc(NC(=O)c3ccc(S(=O)(=O)N4CC(C)OC(C)C4)cc3)o2)c1 (centres undefined)	1%	-10%	?	13µM*	-43%
O=c1c2cccc3c2c(nn1CN1CCOCC1)-c1ccccc1-3	13µM*	9%	1%	-4%	-20%
O=C(c1ccco1)N1CCN(C(=O)N2c3ccccc3Sc3ccccc32)CC1	1µM*	23%	23%	16%	-31%
Clc1ccccc1Cc1cn2cc(-c3ccccc3)nc2s1	nt	?	?	3.2µM*	-19%[10.9 µM]
NS(=O)(=O)c1ccc(N=Nc2nc3[nH]cnc(=S)c3[nH]2)cc1	-9%[7.6 µM]	-29%[9.22 µM]	6%[11.4 µM]	-22%[9.22 µM]	5%[10.9 µM]
Cc1cc2c(cc3c(SCc4ccc(Cl)cc4)nnc(C)n32)o1	nt	-10%	-1%	10µM*	-13%[10.9 µM]
c1ccc(-c2noc(-c3cccnc3)n2)nc1	?	13µM*	3%	13µM*	-92%
CCNc1nc(CC)nc2c1oc1ccccc12	7.9µM*	21%	-1%	4%	-15%
COC(=O)c1c(C(=O)OC)c2oc3ccccc3n2c1Cl	13µM*	-5%	?	-7%	-8%
COc1ccc(C2CC(c3cccs3)=NN2C(=O)CSc2nc3ccccc3s2)cc1 (centres undefined)	nt	nt	nt	-5%	nt
Clc1ccc(C2=Nn3c(nnc3-c3n[nH]c4c3CCC4)SC2)cc1	2.5µM*	6%	0%	-12%	-23%
CCOc1ccc(NC(=O)CN2C(=O)C3(SCC(=O)N3c3ccc(F)cc3)c3ccccc32)cc1 (centres undefined)	nt	-9%	?	12%	16%[10.9 µM]
CC(C)n1c(SCC(=O)N2c3ccccc3Sc3ccccc32)nc2c1c(=O)n(C)c(=O)n2C	1µM*	8%	-1%	-20%	-6%
CCOc1ccc(NC(=O)CSc2nnc(CNC(=O)C34CC5CC(CC(C5)C3)C4)n2CC)cc1	nt	6%	?	-14%	-10%[10.9 µM]
c1ccc(-c2cccc(N3CCCC4(CCNCC4)C3)c2)cc1	-8%	-19%	-2%[11.4 µM]	13µM*	nt
Cc1c(Cl)cccc1NC(=O)c1cc(-c2ccc(O)cc2)on1	?	13%	?	-6%	-17%
Cc1c(C(=O)N(Cc2ccc(N(C)C)cc2)Cc2ccco2)oc2cc(Br)ccc12	nt	14%	?	0%	4%[10.9 µM]
CCc1ccc(NC(=O)c2sc3nc(C)c(Cl)c(C)c3c2N)cc1	nt	-16%	-4%	?	-5%[10.9 µM]
CCOc1cc(C(=O)NCC(c2ccc(N(C)C)cc2)N2CCOCC2)cc(OCC)c1OCC (centres undefined)	nt	7%	?	-20%	6%[10.9 µM]
